Out of some 2,300 compounds screened, about 1,200 (52%) were called active. How the calls were made is not given here. The set was probably picked from earlier hits. This is one part of the list. Results with a measured potency or affinity are listed apart.
assay: mammalian cell cytotoxicity, dose response, cytotoxicity control for M. tuberculosis inhibitor project (AID 435019); details: cytotoxicity counter-screen; series mostly up to 40 µM; viability: at the top concentration;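 further: 0% = background wells and 100% = vehicle-treated cells; lower values mean fewer viable cells so more cytotoxicity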

Q: With `CCOC(=O)COc1ccc2c(c1)C(=O)CC(C)(c1cccnc1)O2` (stereo not drawn) as the compound, how does the “viability” value read?
A: 102% (inactive)

Q: For `Nc1ccc2oc(-c3cccs3)nc2c1`, which “viability” value is on record?
A: 95.4% (inactive)

Q: Which “viability” value does the source give for `CCOC(=O)c1ccc(N=C(CC)c2c(O)n(C)c(=O)n(C)c2=O)cc1` here?
A: 90.3% (inactive)

Q: For `C=CCc1cc(C)ccc1OCCCC(C(=O)OCC)C(=O)OCC`, which “viability” value is on record?
A: 97.1% (inactive)

Q: For `COc1cc(C)ccc1OCCOc1c(C)cc(Cl)cc1Cl`, which “viability” value is on record?
A: 86.2% (inactive)

Q: Which “viability” value does the source give for `C[Se]C[C@@H](N)C(=O)O` here?
A: 101% (inactive)

Q: With `Cc1nc2sccn2c1-c1nc(-c2cc3ccccc3o2)cs1` as the compound, how does the “viability” value read?
A: 86.8% (inactive)

Q: For `Cc1ccc(NC(=O)COC(=O)CCc2c[nH]c3ccccc23)cc1[N+](=O)[O-]`, which “viability” value is on record?
A: 92.4% (inactive)

Q: With `C[C@@H]1CN([C@H](C)CO)C(=O)c2cc(NC(=O)Nc3ccc(C(F)(F)F)cc3)ccc2O[C@H]1CN(C)S(=O)(=O)c1cccs1` as the compound, how does the “viability” value read?
A: 91.9% (inactive)

Q: With `CCOC(=O)CSc1cc(=O)n(C)c2cc(Cl)ccc12` as the compound, how does the “viability” value read?
A: 96.9% (inactive)

Q: Which “viability” value does the source give for `O=C(CSc1nc2ccccc2[nH]1)N1c2ccccc2Sc2ccccc21` here?
A: 81.8% (inactive)

Q: Which “viability” value does the source give for `O=c1cc(O)c2sc3nc(-c4cccnc4)cc(C(F)(F)F)c3c2[nH]1` here?
A: 92.6% (inactive)

Q: For `CC(C)c1ccc(-c2nn(-c3ccccc3)cc2C(=O)NCC2CCCO2)cc1` (stereo not drawn), which “viability” value is on record?
A: 86.4% (inactive)

Q: Which “viability” value does the source give for `COc1ccc(-c2cn3cc([N+](=O)[O-])ccc3n2)cc1OC` here?
A: 96.1% (inactive)

Q: With `C=CCOc1ccc(/C=N/O)cc1Cl` as the compound, how does the “viability” value read?
A: 84.8% (inactive)

Q: For `O=C(Nc1cccc(Cl)c1)N1CCN(C/C=C/c2ccccc2)CC1`, which “viability” value is on record?
A: 84.9% (inactive)

Q: Which “viability” value does the source give for `Cc1ccc(/C=C/S(=O)(=O)NCC(=O)OCC(=O)Nc2c(F)cccc2F)cc1` here?
A: 91.2% (inactive)

Q: For `CC1(C)c2cc(Cl)ccc2-n2c1cc(O)c(-c1ccccc1)c2=O`, which “viability” value is on record?
A: 88.4% (inactive)

Q: Which “viability” value does the source give for `O=c1[nH]c(CSc2cccc[n+]2[O-])nc2ccccc12` here?
A: 93.4% (inactive)

Q: With `O=C(OCc1ccccc1)/C(=C(\O)c1ccccc1Br)c1ccc(-c2ccccc2)cn1` as the compound, how does the “viability” value read?
A: 89.2% (inactive)

Q: For `CCCc1cc(=O)[nH]c(SCC(=O)N2CCCC2=O)n1`, which “viability” value is on record?
A: 95.3% (inactive)

Q: Which “viability” value does the source give for `Cc1nc2ccc(OC(=O)c3ccccc3)cc2s1` here?
A: 86.3% (inactive)

Q: For `Clc1ccc(-c2ccc(C=Nc3ccc(N4CCOCC4)cc3)o2)c(Cl)c1`, which “viability” value is on record?
A: 95.9% (inactive)

Q: With `O=C(CSc1nc2ccccc2nc1N1CCOCC1)N1CCN(c2ccccc2)CC1` as the compound, how does the “viability” value read?
A: 89.7% (inactive)

Q: With `CC(C)OC(=O)CSc1nc2ccccc2s1` as the compound, how does the “viability” value read?
A: 95.2% (inactive)

Q: Which “viability” value does the source give for `C1=C(c2c[nH]c3ccccc23)CCNC1` here?
A: 88.5% (inactive)

Q: For `COc1ccc(N2CN=C3SCC(=O)N3C2)cc1`, which “viability” value is on record?
A: 99.6% (inactive)

Q: For `CCn1nnc(-c2ccc(N)cc2)n1`, which “viability” value is on record?
A: 94.1% (inactive)

Q: With `Nc1ccc(CCc2ccc(N)cc2)cc1` as the compound, how does the “viability” value read?
A: 93.5% (inactive)

Q: With `Cc1cc2cc(CNC(=O)NC3CCCCC3)ccc2[nH]1` as the compound, how does the “viability” value read?
A: 89% (inactive)

Q: For `O=C(/C=C/c1ncc(C(F)(F)F)cc1Cl)OCc1ccccc1`, which “viability” value is on record?
A: 100% (inactive)

Q: Which “viability” value does the source give for `Cc1ccc(-c2nnc(NCc3nc4ccccc4[nH]3)c3ccccc23)cc1S(=O)(=O)N1CCCCC1` here?
A: 81.5% (inactive)

Q: Which “viability” value does the source give for `Cc1ccc(NC(=O)COc2ccc(-n3ccnc3)cc2)cc1Cl` here?
A: 98% (inactive)

Source: PubChem BioAssay AID435019 (Southern Research Specialized Biocontainment Screening …, 2010)
